Screening data: PubChem, several laboratories
hcDAF-12 act – activates DAF-12 receptor from parasite H. contortus | activation, % at 6.8 µM | 1.4% of 370,000 active | HEK293 hcDAF-12 lit1-tk-luc reporter, luminescence; 0% DMSO, 100% Δ7-dafachronic acid | AID 652067;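 active means activation above the mean of all tested compounds plus 3 SD, cut at about 5.5% in these data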
ssDAF12 agonist – activates DAF-12 receptor from parasite S. stercoralis | 1% of 370,000 active | AID 652126 | HEK293 ssDAF-12/GRIP1 lit1-tk-luc reporter, luminescence; % of 3 µM dafachronic acid response | activation, % at 6.8 µM;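 active means activation above the mean over all tested compounds plus 3 SD, cut at about 0.9% in these data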
DAX1 inh-1 – inhibits human nuclear receptor DAX1. 0.99% of 340,000 active. AID 504766. inhibition, % at 6.75 µM. HEK293 Gal4-DAX1 luciferase reporter, luminescence;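 active means inhibition above the mean over all tested compounds plus 3 SD, cut at about 4.2% in these data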;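 further: inhibition shows as a rise in luminescence from relieved DAX1 repression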
Target sequence (P51843 207-470 limits assumed): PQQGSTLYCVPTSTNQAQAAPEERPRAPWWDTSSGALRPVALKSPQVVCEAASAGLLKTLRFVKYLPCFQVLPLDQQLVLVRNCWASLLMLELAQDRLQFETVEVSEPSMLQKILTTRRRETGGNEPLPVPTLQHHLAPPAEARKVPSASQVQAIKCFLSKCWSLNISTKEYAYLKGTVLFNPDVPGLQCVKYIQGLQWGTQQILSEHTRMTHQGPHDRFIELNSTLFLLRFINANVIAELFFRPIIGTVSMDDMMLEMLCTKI
hgDAF12 agonist – agonists of H. glycines DAF-12 nuclear receptor; HEK293 GAL4-hgDAF12 UAS-luciferase reporter, agonist luminescence; normalized to butyrate control; activation, % at 6.8 µM; 1.8% of 370,000 active; AID 687014;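 active means activation above a cutoff set at the mean of all screened compounds plus 3 SD, cut at about 10% in these data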
DAX1 inh-2 – inhibitors of DAX1 repression of SF-1 activated StAR promoter; HEK293T StAR-luciferase reporter, SF-1/DAX-1 repression relief; inhibition, % at 6.8 µM; 1.1% of 370,000 active; AID 652010;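 active means inhibition above the mean over all tested compounds plus 3 SD, cut at about 3.6% in these data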;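 further: higher inhibition means more luminescence from relief of DAX-1 repression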
NR1D1 modulator – modulators of human Rev-erb alpha DNA binding; P20393; Rev-erbα–FITC-DNA binding, fluorescence polarization, 90 min; activity, % at 10 µM; 0.79% of 370,000 active; AID 1259318;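 active means activity above about 14%, limit read from the data; passing the limit was not always enough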
DAX1 inh confirm – NR0B1 (human) inhibition, confirmation; shares compounds with DAX1 inh-2; HEK293T StAR-promoter luciferase reporter, SF-1/DAX-1 repression; inhibition, % at 6.8 µM; 87% of 2,400 active; AID 652134;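 active means inhibition above the average of every tested compound plus 3 SD, cut at about 3.8% in these data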;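 further: active compounds raise luminescence by relieving repression of the StAR reporter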
SF1 mutant ctr – nonselective inhibitor or artifact in SF-1 mutant DAX1 counter-screen. shares compounds with DAX1 inh-2. HEK293 StAR-luciferase, SF-1 AF2 mutant, luminescence. inhibition, % at 6.8 µM. 78% of 2,400 active. AID 652136;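 active means inhibition above the mean of all tested compounds plus 3 SD, cut at about 3% in these data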
Numbers stand for hits; n = inactive; x = no result shown. A selection: hits, their analogues and other compounds. The true share with any hit is near 4.8%.

SMILES | hcDAF-12 act | ssDAF12 agonist | DAX1 inh-1 | hgDAF12 agonist | DAX1 inh-2 | NR1D1 modulator | DAX1 inh confirm | SF1 mutant ctr
Cc1ccnc(NC(=O)CCNC(=O)c2ccccc2Cl)c1 | n | n | n | n | 5.0 | n | 8.5 | 5.6
CC[C@@H](C)[C@H](C(CC(=O)N1CCCC1[C@@H](OC)[C@H](C)C(=O)N[C@H](Cc1ccccc1)c1nccs1)OC)N(C)C(=O)[C@H](NC(=O)[C@@H](C(C)C)N(C)C)C(C)C (stereo not given in full) | n | n | n | n | 7.7 | n | 29.8 | n
CC(=O)Nc1ccc(C(=O)NCC2(N3CCCCC3)CCCCC2)cc1 | n | n | n | n | 4.6 | n | 5.3 | 3.0
Cc1ccnc(NC(=O)CC(NC(=O)c2ccccc2Cl)c2ccccc2)c1 (stereo not given) | n | n | n | 11.4 | 6.1 | n | 7.0 | 7.0
CCc1ccc(CCNC(=O)OC2CC3CC2[C@H]2CCCCN2[C@H]3C)cc1 (stereo not given in full) | n | n | x | n | n | n | x | x
COc1cccc(NC(=O)N2CCc3ccccc3C2)c1 | n | n | n | n | 6.1 | n | 8.4 | 7.1
COc1ccc2cc3cc(C(=O)Nc4ccc(F)cc4)sc3nc2c1 | n | n | x | n | x | n | x | x
COc1cnn(-c2cccc(C)c2)c(=O)c1Cl | n | n | n | n | n | n | x | x
O=C(NCCCN1CCCC1=O)C(=O)Nc1cccc(F)c1 | n | n | n | n | 5.9 | n | 7.5 | 5.3
COc1ccc(-c2nc3ccccc3[nH]2)cc1 | 5.8 | n | n | 12.1 | 6.8 | n | 15.3 | 6.1
COc1ccc(/C=N/Nc2nccnc2Cl)cc1 | n | n | n | 12.1 | 5.9 | n | 13.9 | 8.7
O=C(CCNC(=O)N1CC(=O)Nc2ccccc21)NCc1ccc(F)cc1 | n | n | n | n | 6.0 | n | 5.3 | 3.3
CC1(C)CC(=O)C(N=Nc2ccc(Br)cc2)=C(O)C1 | n | n | x | n | n | n | x | x
O=C(Nc1ccc2oc(-c3ccccc3F)nc2c1)c1cncc(Br)c1 | n | n | n | n | n | n | x | x
CC1=C(/C=C/C(C)=C/C=C/C(C)=C\C(=O)O)C(C)(C)CCC1 | n | n | n | n | 5.9 | n | 17.9 | 7.5
CCc1ccc(Nc2ncc3c(n2)CC(c2ccc(OC)cc2)CC3=O)cc1 (stereo not given) | n | n | n | n | n | n | x | x
CC(C)c1[nH]nc2c1C(c1cccc(C(F)(F)F)c1)NC2=O (stereo not given) | n | n | x | n | n | n | x | x
COc1cccc(CNC(=S)OC2CCC23CCC(c2ccccc2)CC3)c1 (stereo not given) | n | n | x | n | n | n | x | x
CCCCOCCCNC(=O)C[C@@H]1C(=O)N(CCc2ccc(Cl)cc2)C2=CCCC[C@]21C(=O)OCC | n | n | x | n | n | n | x | x
COc1ccc(-c2cn3cc(C)ccc3n2)cc1F | 5.6 | n | n | n | 4.8 | n | 11.5 | n
COCCNc1c(-c2ccc(OC)c(OC)c2)nc2ccc(Cl)cn12 | n | n | n | n | n | n | x | x
O=C(NCCOc1ccc(Cl)cc1)c1ccc2c(c1)OCCO2 | n | n | n | n | 5.8 | n | 7.5 | 5.4
Cc1nn(-c2ccccc2)c(Cl)c1/C=N/NC(=O)c1ccnn1C | n | n | n | n | 7.2 | n | 9.4 | 6.4
Cc1cc(C(=O)CSc2nnc(N)s2)c(C)n1C1CC1 | n | n | n | n | 5.6 | n | 4.1 | n
CCN1Cc2nnn(Cc3ccccc3)c2-c2cc(F)ccc2S1(=O)=O | n | n | x | n | n | n | x | x
SMILES | hcDAF-12 act | ssDAF12 agonist | DAX1 inh-1 | hgDAF12 agonist | DAX1 inh-2 | NR1D1 modulator | DAX1 inh confirm | SF1 mutant ctr
Cc1noc(C)c1C(=O)N1CCC(n2nnc3ncccc32)CC1 | n | n | x | n | n | n | x | x
Cc1ccccc1-n1c(C)cc(/C=N/Nc2ccc([N+](=O)[O-])cn2)c1C | n | n | n | n | n | n | x | x
O=C(Nc1ncc(Cc2ccccc2)s1)C1CCCO1 (stereo not given) | n | n | n | 12.5 | 8.3 | n | 10.9 | 4.8
Cc1ccc2sc(-c3ccc(NC(=O)/C=C\C(=O)O)cc3)nc2c1 | 6.2 | n | n | 12.0 | 5.3 | n | 9.9 | 6.5
COc1ccc(S(=O)(=O)N2CCCCC2)cc1NC(=O)CN1C(=O)NC(C)(C2CC2)C1=O (stereo not given) | n | n | n | n | n | n | x | x
C=C[C@@]1(C)CC(=O)[C@]2(O)[C@@]3(C)[C@@H](O)CCC(C)(C)[C@@H]3[C@H](O)[C@H](OC(C)=O)[C@@]2(C)O1 | n | n | n | n | 9.6 | n | 22.2 | n
O=C(Nc1ncccc1O)c1ccc(NS(=O)(=O)c2ccc3[nH]c(=O)[nH]c3c2)cc1 | n | n | n | n | 14.7 | n | 19.1 | 14.7
Cc1ccnc(NC(=O)CNC(=O)c2ccccc2Br)c1 | n | n | n | n | 5.0 | n | 7.0 | 3.7
O=C(Nc1ccc(F)cc1)Nc1nc2ncccn2c1-c1ccc(F)cc1 | n | n | x | n | n | n | x | x
Cc1nnc(NC(=O)c2ccc3ccccc3c2)s1 | n | n | n | n | 5.4 | n | 10.2 | 5.4
O=C(c1ccco1)N1CCN(c2ccc(N3CCCCC3)nn2)CC1 | n | n | n | n | 7.8 | n | 7.3 | 6.4
CC1(C)CC(=O)C=C(c2ccc(-c3ccc4[nH]ccc4c3)cc2)C1=O | n | n | n | n | 5.3 | n | 11.8 | n
C#CCN1CC(N(C)CCOC(=O)c2occ3ccccc23)CS1(=O)=O (stereo not given) | n | n | x | n | n | n | x | x
CCCN1CCc2c(sc(NC(=O)CCS(=O)(=O)c3ccccc3)c2C(=O)OC)C1 | n | n | n | n | 7.3 | n | 7.9 | 4.7
Cc1ccc2occ(/C=N/NC(=O)c3ccccc3O)c(=O)c2c1 | 6.4 | n | n | n | 10.4 | n | 7.3 | 7.6
CCc1ccc(CNc2ccc3c(c2)ncn3C)cc1 | n | n | n | n | 4.6 | n | 7.9 | 6.9
CCN(CC)CCCNC(=O)c1cc2cc(Cl)ccc2nc1N | n | n | x | n | n | n | x | x
COc1ccc(-c2ccc3c(=O)cc(-c4ccsc4)oc3c2)cn1 | n | n | n | n | n | n | x | x
C=CCN(CC#CC(=C)C)CC1CC1 | n | n | x | n | n | n | x | x
O=C(CNS(=O)(=O)c1ccc(Br)s1)N1CCN(c2ccccn2)CC1 | n | n | x | n | n | n | x | x
COC(=O)c1ccc2nc(-c3cccc(N)c3)cn2c1 | n | n | n | n | 5.6 | n | 5.3 | n
C(=N\Nc1ccccn1)/c1ccc(N2CCOCC2)cc1 | n | n | n | 10.8 | 5.0 | n | 8.8 | 7.0
Cc1cccnc1NC(=O)c1ccc(NS(=O)(=O)c2ccc3[nH]c(=O)[nH]c3c2)cc1 | n | n | n | n | n | n | x | x
Cc1ccc(C)c(OCc2cc(C(=O)N3CCN(C(=O)c4ccco4)CC3)no2)c1 | n | n | n | n | 6.4 | n | 6.2 | 4.1
